Source: PubChem BioAssay (several laboratories)
The list is not random: actives were taken first. Their share in the collection is about 3.3%.
esBAF inh = inhibitors of esBAF chromatin remodeling in mouse ES cells. Bmi1-luciferase knock-in reporter, 24 h; 100% = twice the neutral-well signal. reporter increase, % at 12.5 µM. 2% of 350,000 active. AID 602393; in the data active = activation above about 40%;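 note: 0% = median of the plate's neutral control wells and 100% = double that signal; a rise in the Bmi1 reporter signal indicates esBAF inhibition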
Jurkat NFkB inh = lowers PMA/ionomycin-induced NF-kB signal in Jurkat cells | PMA/ionomycin-induced NF-kB luciferase reporter, luminescence | 0.53% of 330,000 active | inhibition, % at 4 µM; in the data active = inhibition above about 50%
697 NFkB inh = lowers PMA/ionomycin-induced NF-kB signal in 697 B cells | 697 B-cell NF-kB luciferase reporter, 16 h | inhibition, % at 4 µM | 0.33% of 330,000 active | AID 435022; in the data active = inhibition above about 35%
Gli-Sufu antag = blocks Gli-Sufu signaling in a luciferase reporter. inhibition, % at 5 µM. AID 588413. Sufu-KO-LIGHT fibroblasts, Gli luciferase reporter luminescence. 0.74% of 340,000 active;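 active = inhibition above about 55%, limit read from the data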;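 note: 0% = DMSO-treated cells and 100% = wells with medium but no cells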
SMARCA2 act = activators of SMARCA2 function; MG213 cells, MMTV-luciferase reporter, dexamethasone, overnight; activation, % at 9.1 µM; 1% of 370,000 active; AID 652017; in the data active = activation above about 7.8%;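 note: 0% = vehicle wells and 100% = reference activator wells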
Gli-Sufu confirm = Gli-SUFU antagonism confirmation, single concentration | shares compounds with Gli-Sufu antag | Sufu-KO-LIGHT cells, Gli luciferase reporter, luminescence | inhibition, % at 5 µM | 40% of 2,500 active;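 active = mean inhibition at 5 µM reaching about 45%, limit read from the data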;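 note: plate controls were DMSO-treated cells for no effect and wells lacking cells for full effect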
Gli cytotox = cytotoxic in Gli-SUFU antagonist counter-screen. shares compounds with Gli-Sufu antag. Sufu-KO-LIGHT cells cytotoxicity, ATP luminescence. cytotoxicity, % at 5 µM. 32% of 2,500 active. AID 651994;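 active = mean cytotoxicity at 5 µM above about 25%, limit read from the data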;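 note: cells exposed to compound overnight for roughly 16 to 18 hours; plate controls were DMSO wells with cells for no effect and medium without cells for full effect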
Wnt3a counter = Wnt3a reporter inhibition counter-screen. shares compounds with Gli-Sufu antag. Wnt-LIGHT cells, Wnt3a-driven luciferase reporter, luminescence. inhibition, % at 6.25 µM. 20% of 2,500 active. AID 651995;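 active = mean inhibition above about 25%, limit read from the data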
Starred values were filed as active, the others as inactive; ? = inconclusive; . = no result shown; ! = repeats disagree.

SMILES	esBAF inh	Jurkat NFkB inh	697 NFkB inh	Gli-Sufu antag	SMARCA2 act	Gli-Sufu confirm	Gli cytotox	Wnt3a counter
COc1ccc(S(=O)(=O)N[C@H]2C=C[C@@H](CC(=O)N3CCN(c4ccccc4)CC3)O[C@@H]2CO)cc1	7.4	.	.	.	.	.	.	.
COc1cccc2sc(=NC(=O)CS(=O)(=O)c3ccc(Cl)cc3)n(C)c12	-30.8	39.7	-33.8	73.2*	-0.7	78.7*	28.9*	39.7*
NCC[C@H]1CC[C@@H](NC(=O)C2CCCC2)[C@@H](CO)O1	-3.8	.	.	.	.	.	.	.
CCCN1C[C@H](C)[C@H](OC)CN(C)C(=O)c2cc(NC(=O)c3cccc(OC)c3)ccc2OC[C@H]1C	0.4	.	.	.	.	.	.	.
CCCCNC(=O)c1cn(CC)c2ccc(S(=O)(=O)N3CCCCCC3)cc2c1=O	-4.1	23.2	16.3	52.0	-0.6	19.3	40.1*	-28.4
CC1=CC(C)C2(COC(c3ccc[n+](C)c3)OC2)C(C)C1 (stereo not given)	.	.	.	58.1*	-0.2	53.0*	16.6	-3.8
Cc1ccc(CN(C)C(=O)CCc2nc3sc4c(c3c(=O)[nH]2)CCCC4)o1	.	-7.0	1.6	-0.3	1.3	.	.	.
C[C@H](CO)N1C[C@H](C)[C@H](CN(C)Cc2ccc(C(F)(F)F)cc2)Oc2c(NC(=O)c3cnccn3)cccc2C1=O	-1.1	.	.	.	.	.	.	.
COC(CNC(=O)C1CCCN(S(=O)(=O)c2ccc3c(c2)oc(=O)n3C)C1)OC (stereo not given)	0.8	-6.9	8.6	4.5	-0.2	.	.	.
COc1ccc2c(c1)C(C)=CC(C)(C)N2S(=O)(=O)c1ccc(Br)cc1	-24.9	.	.	59.1*	-0.5	58.1*	57.6*	17.9
C=COC(=O)NC1CCc2cc(OC)c(OC)c(OC)c2-c2ccc(SC)c(=O)cc21 (stereo not given)	.	.	.	66.2*	3.2	64.4*	63.0*	39.8*
Cc1noc(C)c1S(=O)(=O)Nc1ccc2c(c1)C(=O)N([C@H](C)CO)C[C@H](C)[C@H](CN(C)C(=O)C1CCCCC1)OCCCC[C@@H](C)O2	1.3	.	.	.	.	.	.	.
C[C@H](CO)N1C[C@H](C)[C@H](CN(C)C(=O)Nc2ccc(F)cc2)Oc2ccc(NC(=O)C3CC3)cc2C1=O	5.2	.	.	.	.	.	.	.
CC(=O)NS(=O)(=O)c1ccc(NC(=S)NC(=O)C(C)C)cc1	-7.6	0.0	-12.1	92.8*	0.4	31.0	5.4	-14.1
O=C([C@H]1[C@H](CO)[C@H]2Cn3c(ccc(-c4ccccc4)c3=O)[C@@H]1N2CCC(F)(F)F)N1CCOCC1	-1.0	.	.	.	.	.	.	.
CCn1c(-c2nonc2NC(=O)c2ccccc2)nc2ccccc21	-2.8	-31.7	-129.2	69.8*	5.4	27.3	11.6	23.7
Cn1c(CCN2CCCCC2)nc2cc(NC(=O)NC3CCCCC3)ccc21	2.3	-16.4	-3.3	2.2	4.3	.	.	.
COc1ccc(C2=[N+]([O-])C(C)(C)C(c3ccccc3)=N2)cc1	-2.3	-13.2	-12.2	-8.8	5.1	.	.	.
C[C@@H]1CN([C@H](C)CO)C(=O)Cc2cc(NS(=O)(=O)c3cccs3)ccc2O[C@@H]1CN(C)CC1CC1	-4.2	.	.	.	.	.	.	.
CCNC(=O)Nc1ccc2c(c1)C(=O)N(C)[C@H]1CC[C@H](CC(=O)NCC3CC3)O[C@H]1CO2	-2.3	.	.	.	.	.	.	.
Cc1noc(C)c1S(=O)(=O)Nc1ccc2c(c1)CC(=O)N([C@@H](C)CO)C[C@H](C)[C@@H](CN(C)C(=O)NC1CCCCC1)O2	1.4	.	.	.	.	.	.	.
CSCCC(NS(=O)(=O)c1ccc(Br)cc1)C(=O)OCC(=O)NC1CC1 (stereo not given)	-6.0	-2.3	7.2	51.4	-0.9	17.2	15.8	3.3
CC(C)CN(CC(C)C)c1nc(N)c(C#N)c(CC#N)c1C#N	-5.3	20.8	-17.1	88.8*	3.1	18.2	10.3	13.4
O=C1NC(c2cccc3ccccc23)Nc2ccc(Cl)cc21 (stereo not given)	.	.	.	61.5*	-5.0	58.9*	63.7*	-73.0
O=c1cc(CSc2nnc(Nc3ccccc3)s2)nc2sccn12	-1.4	-9.3	-5.5	54.9	0.2	19.3	18.3	-8.6
SMILES	esBAF inh	Jurkat NFkB inh	697 NFkB inh	Gli-Sufu antag	SMARCA2 act	Gli-Sufu confirm	Gli cytotox	Wnt3a counter
CC[C@@H](C)[C@H](C(CC(=O)N1CCCC1[C@@H](OC)[C@H](C)C(=O)N[C@H](Cc1ccccc1)c1nccs1)OC)N(C)C(=O)[C@H](NC(=O)[C@@H](C(C)C)N(C)C)C(C)C (stereo not given in full)	.	.	.	54.6	-2.2	69.5*	61.8*	40.2*
Cc1nc2cc(N3CCCCC3)c(NC(=O)c3ccncc3)cc2c(=O)n1Cc1ccc(Cl)cc1	.	-20.1	-35.1	.	.	.	.	.
C/C=C/c1ccc2c(c1)O[C@H](CN(C)C(=O)C1CCOCC1)[C@@H](C)CN([C@@H](C)CO)S2(=O)=O	-1.5	.	.	.	.	.	.	.
Cc1nc2cc(N3CCN(C)CC3)c(NC(=O)Cc3ccccc3)cc2c(=O)n1Cc1ccccc1	.	6.3	-25.5	54.0	-4.6	49.1*	9.6	-13.9
CCN1C(=O)C(=O)N(CC(=O)c2cc(C)n(C3CC3)c2C)C1=O	?	-56.4	-11.9	-33.6	4.1	.	.	.
C[C@@H]1CN([C@H](C)CO)C(=O)c2cc(NS(C)(=O)=O)ccc2O[C@H]1CN(C)S(=O)(=O)c1ccccc1	3.7	.	.	.	.	.	.	.
COc1ccccc1N1C(C)=CC(=C(C#N)c2nc3ccccc3s2)C=C1C	.	-3.6	-34.5	53.1	-3.6	53.5*	10.9	38.1*
C[C@@H]1CCCCO[C@@H](CN(C)C)[C@H](C)CN([C@@H](C)CO)C(=O)c2cc(NC(=O)CCC(F)(F)F)ccc2O1	1.5	.	.	.	.	.	.	.
COc1ccc(NC(=O)N[C@@H]2CC[C@H](CCn3cc(-c4ccccn4)nn3)O[C@@H]2CO)cc1	5.0	.	.	.	.	.	.	.
C[C@H]1CCCCO[C@@H](CN(C)S(=O)(=O)c2cn(C)cn2)[C@@H](C)CN([C@@H](C)CO)C(=O)c2cc(NC(=O)Nc3ccc(C(F)(F)F)cc3)ccc2O1	-3.3	.	.	.	.	.	.	.
CN(c1ccccc1C(N)=O)S(=O)(=O)c1ccccc1	-7.1	0.6	-12.6	51.7	1.4	12.5	8.6	19.1
CCN(c1ccccc1)S(=O)(=O)c1ccc(N2CCN(c3ccc(O)cc3)CC2)nc1	.	-1.5	-21.2	55.2*	-6.0	29.0	3.7	-23.5
COc1ccc(-c2cn(-c3ccccc3)c3[n+]2CCS3)cc1	.	26.4	-4.5	80.7*	-5.7	82.5*	33.1*	30.4*
COC(=O)c1ccc(-c2cc3onc(-c4ccccc4)c3c(=O)n2C)cc1	38.8	-21.8	-66.0	4.2	5.9	.	.	.
Cc1cc[n+](C(C)C(=O)c2ccc(-c3ccccc3)cc2)cc1 (stereo not given)	.	45.4	15.3	81.7*	-5.2	74.8*	26.5*	-11.9
O=C(c1ccc(OC2CCN(Cc3ccc(F)cc3)CC2)cc1)N1CCCC1	4.4	3.5	-4.0	55.4*	4.2	16.1	7.5	10.9
Nc1nonc1C(=O)NCCNCc1cc(Br)ccc1OCc1ccccc1F	-11.6	13.3	-14.2	51.0	-6.2	44.2	34.2*	2.2
